Data on 39 compounds can be found in PubChem BioAssay (EPA / NIEHS).

Structures are written as SMILES. “And” between values parts separate entries of the source, which are not always exact repeats. Identical values can stand only once. More than one record can exist for a structure, and the calls need not agree. The source made the active and inactive calls. The calls were made as follows: active = hit-call score of the fitted dose curve at least 0.9, where 1 is the maximum; inactive = score below 0.9.

Read-out in the assay: Interferon-gamma inducible Protein 10 (IP10), CXCL10 (gene 3627)
Nature of the assay: BSK_BE3C_IP10: BioMAP Diversity Plus: BE3C Assay for Interferon-gamma inducible Protein 10 (IP10) Biomarker Activity (AID 2283034). The settings on record: primary human bronchial epithelial cells; actives raise or lower the signal. On the procedure:
BSK_BE3C is a cell-based, multiplexed-readout assay that uses bronchial epithelial cell, a human lung primary cell, with measurements taken at 24 hours after chemical dosing in a 96-well plate.BSK_BE3C_IP10 is an assay component measured in the BSK_BE3C assay. It measures IP-10 antibody related to regulation of gene expression using ELISA technology.Data from the assay component BSK_BE3C_IP10 was analyzed into 1 assay endpoint. This assay endpoint, BSK_BE3C_IP10, was analyzed with bidirectional fitting relative to DMSO as the negative control and baseline of activity. Using a type of binding reporter, gain or loss-of-signal activity can be used to understand changes in the signaling as they relate to the gene CXCL10. Furthermore, this assay endpoint can be referred to as a primary readout, because this assay has produced multiple assay endpoints where this one serves a signaling function. To generalize the intended target to other relatable targets, this assay endpoint is annotated to the cytokine intended target family, where the subfamily is chemotactic factor.
The levels of cell surface (or secreted, indicated by the prefix "s") biomarker endpoints were measured by ELISA. Overt cytotoxicity to cells in confluent adherent cultures (all systems other than the BT system) was assessed by measuring total protein levels using sulforhodamine B (SRB) staining in parallel cultures at the time of biomarker measurements, indicated as SRB endpoints. For proliferation assays for adherent cell types, individual cell types are cultured at sub-confluence and relative cell numbers quantified by SRB staining at time points optimized for each system (48 h: 3C and CASM3C systems; 72 h: BT and HDF3CGF systems; 96 h: SAg system). SRB was performed by staining cells with 0.1% SRB after fixation with 10% TCA and reading wells at 560 nm.Viability and proliferation of PBMC (T cells) was quantified by Alamar Blue reduction for the SAg and BT systems. For PBMC viability (referred to as PBMC Cytotoxicity within the assay endpoint names), cells were plated (75,000/well in a 96-well plate) and then chemical samples added for 1 h before addition of activators, SEB and TSST-1 (20 ng/mL final concentration each). Cells were incubated for 90 h. Then, Alamar Blue (20 uL/well) (Invitrogen, Cat DAL1100) was added for 6 h, and the plates were read with a fluorescence microplate reader at 546/580 nm (excitation/emission). For PBMC proliferation, cells were plated and activated as above but incubated for only 16 h prior to addition of Alamar Blue. Plates were read after 6 h.
As to `FC(F)(F)C(F)(F)C(F)(F)CI`, the result was inactive.

For `CC(C)(C)C(=O)CC(=O)C(F)(F)C(F)(F)C(F)(F)F`, the result was inactive.

One may read the AC50 as the concentration at which the activity in the assay is half-maximal. As for `N=C(N)C(F)(F)C(F)(F)C(F)(F)C(F)(F)C(F)(F)C(F)(F)C(F)(F)F`, the result was inactive and the AC50 was 48.6 µM (active).

For `O=C(O)C(F)(F)C(F)(F)C(F)F`, the outcome was inactive.

For `C=CC(=O)OCC(F)(F)C(F)(F)C(F)(F)C(F)(F)C(F)(F)C(F)(F)C(F)(F)F`, the result was inactive.

Regarding `O=C(Cl)C(F)(F)C(F)(F)C(F)(F)C(F)(F)C(F)(F)C(F)(F)C(F)(F)C(F)(F)F`, the half-maximal activity concentration (AC50) is 39.8 µM (active) and 36.6 µM (active) and 44.6 µM (active).

As for `COC(=O)CCC(F)(F)C(F)(F)C(F)(F)C(F)(F)F`, the outcome was inactive.

For the compound `OCC(F)(F)C(F)(F)C(F)(F)C(F)(F)C(F)(F)C(F)(F)F`, the outcome was inactive.

Turning to `O=C(O)C=C(C(F)(F)F)C(F)(F)F`, the result was inactive.

Turning to `CCc1c(Br)c(Br)c(Br)c(Br)c1Br`, the result was inactive.

Turning to `O=C(O)C(F)(OC(F)(F)C(F)(OC(F)(F)C(F)(OC(F)(F)C(F)(F)C(F)(F)F)C(F)(F)F)C(F)(F)F)C(F)(F)F` (stereo not given), the result was inactive.

Regarding `C=C(C)C(=O)OCCC(F)(F)C(F)(F)C(F)(F)C(F)(F)C(F)(C(F)(F)F)C(F)(F)F`, the outcome was inactive.

Take `FC1CC(F)(F)C(F)(F)C1(F)F` (stereo not given): the result was inactive.

On to `CCCCNc1ccccc1`, for which the outcome was inactive.

Regarding `CC(=O)Nc1ccc(N=Nc2cc(C)ccc2O)cc1`, the AC50 is 29.7 µM (active).

On to `CS(C)(=O)=O`, for which the outcome was inactive.

In the case of `OCC(F)(F)C(F)(F)C(F)(F)C(F)(F)C(F)(F)C(F)F`, the result was inactive.

`O=C(O)C(F)(F)C(F)(F)C(F)(F)C(F)(F)C(F)(F)C(F)(F)C(F)(F)C(F)(F)C(F)(F)C(F)(F)C(F)(F)C(F)(F)C(F)(F)F`: the outcome was inactive.

Regarding `FC(F)(F)C(F)(F)C(F)(F)C(F)(F)C(F)(F)C(F)(F)C(F)(F)I`, the result was inactive.

For the compound `FC(F)(I)C(F)(F)C(F)(F)C(F)(F)I`, the AC50 is 58.2 µM (active) and 46.9 µM (active) and 54.8 µM (active).

As for `FC(F)(F)C(F)(F)C(F)(F)C(F)(F)C(F)(F)C(F)(F)CCS`, the result was inactive.

As for `NC(=O)C(F)(F)C(F)(F)C(F)(F)C(F)(F)F`, the outcome was inactive.

Take `FC(F)(F)C(F)(F)C(F)(F)C(F)(F)C(F)(F)CCI`: the result was inactive.

As to `CCO[Si](CCC(F)(F)C(F)(F)C(F)(F)C(F)(F)C(F)(F)C(F)(F)F)(OCC)OCC`, the result was inactive.

Take `CCCCCCCCCCCCCCCC[N+](C)(C)Cc1ccccc1`: the AC50 was 2.47 µM (active).

For `C=C(C)C(=O)OCC(F)(F)C(F)(F)C(F)(F)F`, the result was inactive.

For `CCN(CC)c1ccc2c(C)cc(=O)oc2c1`, the result was inactive.

As for `C=CC(=O)OCC(F)(F)C(F)(F)C(F)(F)C(F)(F)COC(=O)C=C`, the concentration at half-maximal activity (AC50) was 45.1 µM (active) and 45.8 µM (active).

On to `O=C(O)C(F)(OC(F)(F)C(F)(OC(F)(F)C(F)(F)C(F)(F)F)C(F)(F)F)C(F)(F)F` (stereo not given), for which the result was inactive.

For `O=C(O)C(F)(F)C(F)(F)F`, the outcome was inactive.

Regarding `CCc1ccc(C(c2ccc(CC)cc2)C(Cl)Cl)cc1`, the AC50 was 20 µM (active).

For `FC(F)(F)C(F)(F)C(F)(F)C(F)(F)C(F)(F)C(F)(F)C(F)(F)C(F)(F)CCS`, the result was inactive.

Regarding `C#C[C@]1(O)CC[C@H]2[C@@H]3CCc4cc(OC)ccc4[C@H]3CC[C@@]21C`, the result was inactive.

In the case of `CCCCCCCOC(=O)c1ccccc1C(=O)OCCCCCCC`, the outcome was inactive.

In the case of `OCC(F)(F)C(F)(F)C(F)(F)F`, the outcome was inactive.

As for `OCCCC(F)(F)C(F)(F)C(F)(F)C(F)(F)C(F)(F)C(F)(F)C(F)(F)F`, the AC50 is 47.6 µM (active) and 46.4 µM (active).

On to `CCCCC(CC)COP(=O)(O)OCC(CC)CCCC` (stereo not given), for which the half-maximal activity concentration (AC50) is 32 µM (active) and 31.2 µM (active).

Turning to `O=C(O)C(F)(F)C(F)(F)C(F)(F)C(F)(F)C(F)(F)C(F)(F)C(F)(F)C(F)(F)C(F)(F)C(F)(F)C(F)(F)C(F)(F)F`, the outcome was inactive.

In the case of `FC(F)(F)C(F)(F)C(F)(F)C(F)(F)CCI`, the result was inactive.
